ERG Ets-DNA blk: inhibitors of human ERG Ets domain-DNA interaction; AID 624246; Potency, µM (series often up to 76.9 µM), most hits filed as inhibitors; 0.028% of 370,000 active; fluorescence polarization, His-ERG Ets domain / labelled DNA; active = well fitted inhibition curve with a large enough effect in the polarisation, with a control signal flat; inconclusive = small, poorly fitted or top-dose-only effect, or effect the other way, or a change in a side signal; inactive = no such curve, though single readings can be large or run the other way; the % refers to the polarisation;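 also: polarization taken with two DNA probes labelled with fluorescein and Texas red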
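His-tagged ERG Ets domain (1 uM in the protein solution; 300mM KCl, 50mM Tris-HCl, 1mM EDTA, 1mM DTT, pH 7.5) received compound, then a probe mix of 5 nM fluorescein-DNA and 100nM Texas-615-DNA. Fluorescence polarization was read for both dyes.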
DRD3 agonist: activates the human D3 dopamine receptor. D3R DiscoveRx beta-arrestin cells, luminescence, 90 min. 0.58% of 410,000 active. max activation, %. P35462; in the data active = max activation above about 30%
Target sequence (P35462 whole entry, looked up): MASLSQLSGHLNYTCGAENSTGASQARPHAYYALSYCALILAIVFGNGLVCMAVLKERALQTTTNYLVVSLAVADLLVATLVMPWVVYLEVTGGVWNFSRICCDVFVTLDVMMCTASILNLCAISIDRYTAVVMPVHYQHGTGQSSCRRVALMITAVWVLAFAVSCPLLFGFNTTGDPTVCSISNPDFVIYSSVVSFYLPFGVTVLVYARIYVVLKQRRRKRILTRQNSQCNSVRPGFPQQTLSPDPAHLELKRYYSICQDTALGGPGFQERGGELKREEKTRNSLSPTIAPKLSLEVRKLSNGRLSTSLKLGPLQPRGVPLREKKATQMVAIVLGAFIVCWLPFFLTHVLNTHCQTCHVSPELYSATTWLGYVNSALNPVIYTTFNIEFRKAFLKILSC
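Agonist mode: compounds and dopamine controls were applied to plated cells for 90 min at 37 degrees C after an overnight attachment at 1500 cells/well. Luminescent read-out followed 30 - 60 minutes at room temperature with DiscoveRx detection reagent.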
D3 antag: antagonists of human D3 dopamine receptor | D3R cells, DiscoveRx beta-arrestin luminescence, antagonist mode; active compounds read low | max response, negative = inhibition, % | 2.5% of 360,000 active | AID 652054; in the data active = max response below about -50%; inconclusive = no clear call, values can overlap the other calls
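Cells expressing the human receptor were seeded at 1500 cells/well, incubated overnight at 37 degrees C in 5% CO2, then exposed to library compounds with dopamine controls for 90 minutes at 37 degrees C before luminescent detection.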
D1 agonist: activates the human D1 dopamine receptor; activation, % at 2 µM; AID 504660; HEK293 T-REx D1 cells, calcium flux, agonist mode; 1% of 360,000 active; in the data active = activation above about 30%
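Tetracycline-induced HEK293 TREx D1 cells, force-coupled to calcium signalling, were dye-loaded with a no-wash calcium kit. Compound was pin-added after a 10 s baseline. Fluorescence was read kinetically at 1 cycle/s for 180 s, with calcium rises flagged as agonism.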
D1 potentiator: human D1 dopamine receptor positive modulation; HEK293 TREx D1 cells, calcium flux, dopamine EC20 potentiation; potentiation, % at 10 µM; 0.036% of 360,000 active; AID 504651; in the data active = potentiation above about 30%
D1 antag: blocks dopamine activation of the human D1 receptor | HEK293 TREx D1 cells, calcium flux, dopamine EC80; active compounds read low | activity change, negative = inhibition, % at 10 µM | 3.2% of 360,000 active | P21728; in the data active = activity change below about -30%
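Allosteric or orthosteric antagonism assessed as attenuation of the calcium response to EC80 dopamine, added 180 s after compound, in induced HEK293 Trex D1 cells loaded with no-wash calcium dye.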
Numbers stand for hits; 0 = inactive; ? = inconclusive; - = no result shown. Rows were chosen to be rich in hits. Some 6.1% of all compounds tested hit in one or more screens of this group.

SMILES	ERG Ets-DNA blk	DRD3 agonist	D3 antag	D1 agonist	D1 potentiator	D1 antag
CCOC(=O)c1nn(-c2ccccc2)c(=O)cc1OCC(=O)Nc1cccc(OC)c1	0	0	0	0	0	0
COc1ccc(NC(=S)N(CCCN2CCCCC2)Cc2cccs2)cc1	0	0	-87	0	0	0
S=C(NCc1ccccc1)N1CCN(c2ccccc2)CC1	0	0	0	0	0	-31
COc1ccc(F)cc1C(=O)C1CCCN(Cc2ccc(Oc3ncccn3)cc2)C1 (stereo not given)	0	0	-73	0	0	0
Fc1ccc(Nc2ncnc3onc(-c4cccc(Cl)c4)c23)c(F)c1	0	0	-	0	0	-45
CC(C)c1ccc(NC(=S)NC2CCCCCC2)cc1	0	0	?	0	0	0
COc1cccc(-c2nnc(SCC(=O)N3CCCc4ccccc43)o2)c1	0	0	-52.2	0	0	0
CC1CCC(NC(=O)COc2ccccc2C(N)=O)CC1 (stereo not given)	0	0	0	0	0	0
CCOc1ccccc1N(CC(=O)NCCc1ccc(OC)cc1)S(=O)(=O)c1ccc(C)cc1	-	0	0	-	-	-
CCOC(=O)C1(C)CCCN(C(=O)c2ccc(-c3ccccc3)cc2)C1 (stereo not given)	-	0	0	-	-	-
CN(C)c1ccc(C=NNC(=O)c2cccc3ccccc23)c(Cl)c1	0	0	0	-	-	-
CCCC(=O)Nc1ccccc1NC(=O)c1cc(OC)c(OC)c(OC)c1	0	0	0	0	0	0
CCC(OC(=O)c1nsc(Cl)c1Cl)C(=O)NCCOC (stereo not given)	0	0	0	0	0	0
CCc1cccc(C)c1NC(=O)CCCn1nc(C)c2sc3ccccc3c2c1=O	0	0	-	0	0	-38.6
CC(C)(C)c1cc(C(=O)NCc2ccccc2)ccn1	0	0	0	0	0	-32
COc1ccc(CN=C2NN=C(c3ccc(Cl)cc3)CS2)cc1	0	0	0	0	0	0
COc1ccc(-c2cc(C(F)(F)F)nc(SCCC(=O)N3CCN4CCCC4C3)n2)cc1 (stereo not given)	0	0	0	0	0	0
CC1(NC(=S)Nc2ccc(NC(=S)NC3(C)CCS(=O)(=O)C3)cc2)CCS(=O)(=O)C1 (stereo not given)	0	0	0	0	0	0
Cc1cc(=O)[nH]c2nnc(SCc3ccc(Cl)cc3)n12	0	0	-	0	0	-
CC(C)C1C(=O)N(Cc2cn(CCC3OCCCO3)nn2)CCS(=O)(=O)N1Cc1ccc(-c2ccncc2)cc1 (stereo not given)	-	0	0	-	-	-
COC(=O)c1c(-c2cccs2)csc1NC(=O)c1ccc(C)cc1	0	0	-	0	0	0
CCN(CC)S(=O)(=O)c1cc(NC(=O)CN2CCN(c3ccccn3)CC2)ccc1C	0	91	0	0	0	0
COc1cc(CNc2ccc(N3CCN(C(C)=O)CC3)cc2)ccc1OCc1ccc(F)cc1	0	0	0	0	0	0
CC/C(=N/Nc1cccc(Cl)c1)c1cnnc(SC)n1	0	0	0	0	0	-37
CN1CCC(Oc2ccc(Sc3ccccc3)cc2)CC1	0	0	0	78	0	0
SMILES	ERG Ets-DNA blk	DRD3 agonist	D3 antag	D1 agonist	D1 potentiator	D1 antag
Cc1cc(C)cc(NC(=O)N2CCN(S(C)(=O)=O)CC2)c1	0	0	0	0	0	-
CN(c1ccc(OCC(=O)OCC(=O)Nc2ccccc2)cc1)S(=O)(=O)c1cccs1	0	0	0	0	0	-47
Clc1ccc(OCc2nc(-c3ccc(Br)o3)no2)cc1	0	0	0	0	0	-40
C/C=C/C(=O)Nc1cccc(C2=NOC3(C2)C[C@@H](C(N)=O)N(C(=O)/C(C)=C/C)C3)c1 (stereo not given in full)	0	0	0	0	0	-31
CCOc1ccc(-c2c(C(=O)N/N=C/c3ccncc3)nnn2-c2nonc2N)cc1	0	0	0	0	0	0
Cc1ccc(C)c(OCCCCn2cnc3ccccc3c2=O)c1	0	0	0	39	0	0
Nc1ccc(-c2nc3ncccc3o2)c(Cl)c1	0	0	0	0	0	0
c1ccc2c(c1)ncn2Cc1nnc2sc(-c3ccncc3)nn12	0	0	0	0	0	0
CCOC(=O)[C@]12CCCC=C1N(CCC1=CCCCC1)C(=O)[C@H](CC(=O)NCc1cccc3ccccc13)C2	-	0	0	-	-	-
COCCN(C(=O)C(F)(F)F)C(C(=O)NC1CCCCC1)c1ccco1 (stereo not given)	0	0	0	0	0	0
CCN(CC)C(=O)NC1CC2CCCC(C1)N2Cc1ccccc1 (stereo not given)	0	0	-65.3	0	0	0
Cc1ccc(OCCCCn2cnc3ccccc32)c(C)c1	0	0	-57	0	0	0
O=C(NCc1ccc(F)cc1)c1ccc(Nc2nc3ccccc3n3nnnc23)cc1	0	0	-	0	0	-30.5
COc1cc(C(=O)OCc2cccc(S(=O)(=O)N3CCOCC3)c2)ccc1OCC(C)C	0	0	0	0	0	0
Cc1[nH]c2ccccc2c1/C=N/Nc1ccc([N+](=O)[O-])cc1	0	0	?	125	0	0
CN(CCO)c1cc(NCCCN2CCC(Cc3ccccc3)CC2)c2nonc2c1[N+](=O)[O-]	0	0	-75	0	0	0
CC(C)(C)c1ccc(-n2ncc3c2CCCC3NC(=O)CCN2CCCC2=O)cc1 (stereo not given)	0	0	0	0	0	0
CCC(=O)N1N=C(c2ccc(C)cc2)CC1c1ccco1 (stereo not given)	0	0	0	0	0	-37
COc1ccccc1-c1nnc(SCC(=O)Nc2ccc(N3CCOCC3)cc2)n1C	0	0	0	0	0	-36.2
COc1ccccc1N1CCN(CCCC(=O)c2ccc(F)cc2)CC1	0	0	-98	0	0	-80
COCCn1c(SCC(=O)NNC(=O)c2cc(Cl)ccc2OC)nnc1-c1ccncc1	0	0	-100	0	0	0
CC(=O)c1cc(NC(=O)c2ccc(C)cc2)c(=O)oc1/C=C/N(C)C	0	0	0	34	0	0
Cc1[nH]n(-c2ccccc2)c(=O)c1C1(C(F)(F)F)C(=O)N(c2ccc(F)cc2)C2=C1C(=O)CC(C)(C)C2 (stereo not given)	0	0	-71	0	0	0
CCCN(C(=O)CCn1cnc2onc(-c3ccc(F)cc3)c2c1=O)c1ccccc1C	0	0	-	0	0	0
Cc1ccc(C)c(S(=O)(=O)NCc2ccc(C(=O)N3CCOCC3)cc2)c1	0	0	0	0	0	0
SMILES	ERG Ets-DNA blk	DRD3 agonist	D3 antag	D1 agonist	D1 potentiator	D1 antag
CC(=O)Nc1ccc(S(=O)(=O)N2CCc3ccccc3C2)cc1	0	0	0	0	0	-34
O=C(NCc1cccnc1)C1CC(c2ccc(F)cc2)=NO1 (stereo not given)	0	0	0	0	0	-30.5
CCOc1ccc2nc(SCC(=O)N(CC(C)C)c3c(N)n(Cc4ccccc4)c(=O)[nH]c3=O)[nH]c2c1	-	0	0	0	0	0
Cc1[nH]c2ccccc2c1/C=C(\C#N)C(=O)NCc1ccccc1	-	0	0	0	0	0
O=C(Nc1ccnn1C1CCN(Cc2ccc(Cl)cc2)CC1)C1CCCC1	0	0	0	0	0	0
CCN(CC)c1ccc(C(=O)NNC(=O)CCNC(=O)c2ccccc2)cc1	-	0	0	0	0	0
CCC1=C(OC(=O)N(CC)CC)N2C(=O)OC(=NCC(=O)OC)[C@]2(C)[C@H]2C1=CC[C@H]1C(=O)N(CC)C(=O)[C@H]12	0	0	0	0	0	0
